This is one part of a sample in which hits are shown more often than they occur.
p53 PUMA act: re-activators of the mutant p53 pathway; SW480 PUMA-promoter luciferase, p53 mutant reactivation; activation, % at 9.98 µM; hit rate 1.5% among 28,000; in the data active = activation above about 52%
STK33 kin inh: blocks human STK33 kinase activity; ADP-Glo luminescence, MBP substrate; inhibition, % at 12.5 µM; hit rate 0.44% among 27,000; in the data active = inhibition above about 20%
NOMO-1 viab: STK33 inhibitor candidate reducing NOMO-1 cell viability. NOMO-1 AML viability, CellTiter-Glo luminescence, 72 h. inhibition, % (concentration not given with the values). hit rate 7.5% among 37,000. AID 2330; in the data active = inhibition above about 80%
ID4 binder: binds human ID4 protein on microarray | calls only | P47928 | hit rate 1.2% among 31,000 | small molecule microarray, Flag-ID4 binding, fluorescence F/B; call rule not given here;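 note: a binder raises fluorescence above local background on the spot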
Target sequence (P47928 whole entry, looked up): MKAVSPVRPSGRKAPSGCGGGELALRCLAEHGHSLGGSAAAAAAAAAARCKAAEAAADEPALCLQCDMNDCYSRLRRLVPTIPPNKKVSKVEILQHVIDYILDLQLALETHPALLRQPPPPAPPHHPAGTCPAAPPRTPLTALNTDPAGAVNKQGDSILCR
A number is an active result; i = inactive; nt = no result given; + = active, no number.

SMILES	p53 PUMA act	STK33 kin inh	NOMO-1 viab	ID4 binder
C[C@@H]1CN([C@H](C)CO)C(=O)c2cc(NC(=O)Nc3ccc(C(F)(F)F)cc3)ccc2O[C@H]1CN(C)C(=O)Nc1ccc2c(c1)OCO2	nt	i	i	nt
C[C@@H]1CN([C@H](C)CO)C(=O)Cc2cc(NC(=O)Nc3ccc(C(F)(F)F)cc3)ccc2O[C@@H]1CN(C)Cc1ccccc1	nt	i	118	nt
COc1ccc(S(=O)(=O)N(C)CC(=O)Nc2ccc(Cl)c(Cl)c2)cc1	i	i	i	i
C[C@@H]1CN([C@H](C)CO)C(=O)Cc2cc(NC(=O)NC3CCCCC3)ccc2O[C@@H]1CN(C)Cc1ccc(C(F)(F)F)cc1	nt	i	109	nt
C[C@H](CO)N1C[C@H](C)[C@H](CN(C)Cc2ccc(Oc3ccccc3)cc2)Oc2c(NC(=O)Nc3ccc(C(F)(F)F)cc3)cccc2C1=O	nt	nt	117	nt
C[C@@H]1CN([C@@H](C)CO)C(=O)c2cccc(NC(=O)Nc3ccc(C(F)(F)F)cc3)c2O[C@H]1CN(C)Cc1ccc(Cl)c(Cl)c1	nt	nt	107	nt
Cn1c(SCC(=O)Nc2ccnc3ccccc23)nnc1-c1ccncc1	i	i	i	+
COc1cc(OC)cc(-c2nnc(SCC(=O)Nc3ccccc3)o2)c1	102.3	i	i	i
C[C@H](CO)N1C[C@H](C)[C@@H](CN(C)C(=O)C2CCCCC2)Oc2ncc(Br)cc2C1=O	nt	nt	nt	i
C[C@H](CO)N1C[C@H](C)[C@@H](CN(C)Cc2cccnc2)Oc2ncc(C#CC3CCCCC3)cc2C1=O	nt	nt	nt	i
C[C@H](CO)N1C[C@H](C)[C@H](CN(C)S(=O)(=O)c2ccc(Cl)cc2)Oc2ccc(NC(=O)CCC(F)(F)F)cc2CC1=O	nt	i	121	nt
C[C@H]1CN([C@@H](C)CO)C(=O)c2cccc(NC(=O)Nc3ccc4c(c3)OCO4)c2O[C@@H]1CN(C)C	58	nt	i	nt
COc1ccc(C)cc1S(=O)(=O)N(C)CC(=O)Nc1cccc([N+](=O)[O-])c1	i	i	i	i
Cc1ccc(S(=O)(=O)Nc2ccc3c(c2)CC(=O)N([C@@H](C)CO)C[C@@H](C)[C@@H](CN(C)C(=O)Nc2c(C)noc2C)O3)cc1	i	i	i	i
CC(C)(C)c1ccccc1OCC(=O)Nc1cccc2ccccc12	nt	nt	92	nt
C[C@@H]1CN([C@H](C)CO)C(=O)Cc2cc(NC(=O)Nc3ccc(C(F)(F)F)cc3)ccc2O[C@@H]1CN(C)Cc1ccc(C(F)(F)F)cc1	nt	i	120	nt
C[C@H](NC(=O)C[C@H]1CC[C@H](NC(=O)c2cccnc2)[C@H](CO)O1)c1ccccc1	nt	nt	nt	i
COc1ccc(C(=O)NCC(=O)Nc2cccc(C(F)(F)F)c2)cc1	i	i	i	i
CN(C)c1ccc2c(c1)[C@H]1C[C@H](CC(=O)NCc3ccccc3)O[C@H](CO)[C@H]1O2	nt	nt	nt	i
COc1ccc(C)cc1NC(=S)NCc1cnn(C)c1	i	i	i	i
C[C@H]1CN([C@@H](C)CO)C(=O)c2cc(NC(=O)Nc3ccc4c(c3)OCO4)ccc2O[C@@H]1CN(C)Cc1ccc(-c2ccccc2)cc1	nt	i	112	nt
Cc1noc(C)c1NC(=O)N(C)C[C@H]1Oc2ccc(NS(=O)(=O)c3ccc(F)cc3)cc2CC(=O)N([C@@H](C)CO)C[C@H]1C	nt	i	i	nt
Cn1c(SCc2nc(-c3cccs3)no2)nnc1-c1ccco1	i	i	i	+
COc1cc(C)c2c(c1)CCC1C2CCC2(C)C(O)CCC12 (stereo unspecified)	nt	nt	91.4	nt
O=C(O)C(Cc1ccccc1)N1C(=O)c2ccccc2C1=O (stereo unspecified)	65	i	nt	i
SMILES	p53 PUMA act	STK33 kin inh	NOMO-1 viab	ID4 binder
C[C@H]1CN([C@@H](C)CO)C(=O)c2cccc(NS(=O)(=O)c3ccc(Cl)cc3)c2O[C@H]1CN(C)C(=O)Nc1ccc2c(c1)OCO2	nt	nt	i	nt
C[C@@H]1CN([C@H](C)CO)C(=O)c2cccc(NS(=O)(=O)c3ccccc3)c2O[C@@H]1CN(C)Cc1ccc(-c2ccccc2)cc1	nt	nt	i	nt
C[C@@H]1CN([C@@H](C)CO)C(=O)c2cccc(NC(=O)c3nc4ccccc4s3)c2O[C@@H]1CN(C)Cc1ccc(C(=O)Nc2ccccc2N)cc1	nt	nt	127	nt
C[C@H](CO)N1C[C@H](C)[C@H](CN(C)C(=O)Nc2ccc3c(c2)OCO3)Oc2ccc(NC(=O)Nc3ccc(C(F)(F)F)cc3)cc2C1=O	nt	i	99	nt
COC(=O)c1cc(NC(=O)CSc2nc(Nc3ccccc3)nc(N3CCOCC3)n2)ccc1Cl	i	i	117	i
C[C@H](CO)N1C[C@H](C)[C@H](CN(C)Cc2ccc(-c3ccccc3)cc2)Oc2ccc(NC(=O)Cc3cn(C)c4ccccc34)cc2C1=O	nt	i	85	nt
